Active and inactive are the calls of the source.
Assay: E. coli acrAB mutant growth effects, primary screen, E. coli filamentation inducers, strain DRC39, OD650, 48 h (AID 1179);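 further: screen aims at cell division blockers that make cells filament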
Settings: E. coli DRC39 delta-acrAB growth, higher = more signal, called active from +8 up or from −8 down

z-score, inactive:
COC(=O)[C@]1(CCS(=O)(=O)c2ccccc2)N=C(c2ccc(OCCCO)cc2)O[C@@H]1c1ccccc1N=[N+]=[N-] -0.718
CC(C)C(CO)N1C(=O)[C@@H]2C3C(=O)OCCC/C=C\[C@H]3OC23C=CCN(c2ccc4ccccc4c2)C(=O)[C@@H]13 (stereo not given in full) -0.24
CN1C2C=C(CCCO)C(C3C(=O)N(C(N)=O)C(=O)C32)C1C1CC1 (stereo not given) -0.743
NCCCCCNC(=O)[C@@H]1C[C@@H]2C(=O)N[C@@H](CCCCN)C(=O)N2[C@@H]1c1ccc(O)cc1 -0.14
CCCCCC1=C2CNC(C)(C(=O)OC)C=C2C(C)C1=O (stereo not given) -0.193
COc1ccc(CCNC(=O)[C@@]2(c3ccc([N+](=O)[O-])cc3)CC(=O)N(C3CCCCC3)[C@@H]2c2ccc(CO)cc2)cc1 0.686
COCCOC(=O)N1C(=O)[C@@]2(c3cc(C#CCC(C(=O)OC)C(=O)OC)ccc31)[C@H](c1ccc(OCCO)cc1)N1[C@H](c3ccccc3)[C@H](c3ccccc3)OC(=O)[C@H]1[C@@H]2C(=O)N1CCc2cc(OC)c(OC)cc2C1 0.294
O=C(c1ccccc1)N1C(=O)[C@]2(Cc3ccccc31)N=C(c1ccc(OCCCO)cc1)O[C@@H]2c1ccccc1 -1.01
COc1ccc([Si](C)(C)[C@@H]2[C@@H](CCO)O[C@]3(C(=O)N(Cc4ccccc4)c4ccc(N5CCOC5=O)cc43)[C@H]2C)cc1 -0.978
O=C1C2C=CC(C(O)c3ccco3)N(Nc3ccccc3F)C2C(=O)N1c1ccccc1 (stereo not given) -0.921

From PubChem BioAssay
